Out of some 5,500 compounds screened, about 2,000 (36%) were called active. Roughly 18% stayed inconclusive and do not appear here. No stated cut-off is given here; in the data, active means normalized growth mostly below about 0.91 (no sharp cut-off); inconclusive means no clear call, values can overlap the other calls; inactive means mostly above about 0.92. The list shows a part of the results.
Assay: chemical genetic growth profiling, strain panel (AID 1159580);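 further: tested at 20 µM; growth read once vehicle control cultures reached saturation at 30 °C; 1 = growth at the plate median or of vehicle wells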
Details: S. cerevisiae deletion strains, growth OD

Measured: normalized growth

CNC(=O)Oc1ccccc1OC(C)C
inactive: locus YAL013W, strain DEP1, stronger effect = lower value 1.01 | locus YAL021C, strain ccr4, stronger effect = lower value 0.987 | locus YAL026C, strain drs2, stronger effect = lower value 0.99 | locus YAL030W, strain snc1, stronger effect = lower value 0.992 | locus YBL061C, strain skt5, stronger effect = lower value 0.987 | locus YBR009C, strain hhf1, stronger effect = lower value 0.99 | locus YBR021W, strain FUR4, stronger effect = lower value 1.02 | locus YBR023C, strain chs3, stronger effect = lower value 0.985 | locus YBR171W, strain sec66, stronger effect = lower value 0.97 | locus YBR229C, strain ROT2, stronger effect = lower value 1.02 | locus YBR231C, strain swc5, stronger effect = lower value 0.984 | locus YBR279W, strain paf1, stronger effect = lower value 0.989 | locus YCL011C, strain gbp2, stronger effect = lower value 0.994 | locus YCL016C, strain dcc1, stronger effect = lower value 0.99 | locus YCL029C, strain bik1, stronger effect = lower value 0.994 | locus YCL061C, strain MRC1, stronger effect = lower value 0.994 | locus YCL069W, strain vba3, stronger effect = lower value 0.989 | locus YCR088W, strain abp1, stronger effect = lower value 0.99 | locus YDL005C, strain med2, stronger effect = lower value 0.985 | locus YDL035C, strain GPR1, stronger effect = lower value 1.03 | locus YDL040C, strain nat1, stronger effect = lower value 0.979 | locus YDL074C, strain BRE1, stronger effect = lower value 1.08 | locus YDL101C, strain DUN1, stronger effect = lower value 1.02 | locus YDL134C, strain PPH21, stronger effect = lower value 1.02 | locus YDL185W, strain tfp1, stronger effect = lower value 0.979 | locus YDL192W, strain arf1, stronger effect = lower value 0.989 | locus YDR001C, strain nth1, stronger effect = lower value 0.993 | locus YDR069C, strain doa4, stronger effect = lower value 0.983 | locus YDR101C, strain arx1, stronger effect = lower value 0.983 | locus YDR137W, strain rgp1, stronger effect = lower value 1.05 | locus YDR150W, strain NUM1, stronger effect = lower value 1.02 | locus YDR159W, strain sac3, stronger effect = lower value 0.973 | locus YDR162C, strain NBP2, stronger effect = lower value 1.01 | locus YDR195W, strain ref2 0.915 | locus YDR297W, strain sur2, stronger effect = lower value 0.998 | locus YDR318W, strain mcm21, stronger effect = lower value 0.996 | locus YDR334W, strain swr1, stronger effect = lower value 0.982 | locus YDR335W, strain msn5, stronger effect = lower value 0.998 | locus YDR388W, stronger effect = lower value 0.986 | locus YDR392W, strain spt3, stronger effect = lower value 0.978 | locus YDR502C, strain sam2, stronger effect = lower value 1 | locus YEL003W, strain gim4, stronger effect = lower value 0.993 | locus YEL037C, strain rad23, stronger effect = lower value 0.989 | locus YEL061C, strain CIN8 (second series), stronger effect = lower value 0.983 | locus YEL061C, strain CIN8, stronger effect = lower value 1.01 | locus YER015W, strain faa2, stronger effect = lower value 0.991 | locus YER016W, strain bim1, stronger effect = lower value 0.991 | locus YER110C, stronger effect = lower value 0.994 | locus YER111C, strain swi4, stronger effect = lower value 0.984 | locus YER155C, strain BEM2 (second series), stronger effect = lower value 0.97 | locus YER155C, strain BEM2, stronger effect = lower value 1.02 | locus YER167W, strain BCK2, stronger effect = lower value 1 | locus YFR010W, strain ubp6, stronger effect = lower value 0.992 | locus YGL078C, strain dbp3, stronger effect = lower value 0.966 | locus YGL086W, strain mad1, stronger effect = lower value 0.994 | locus YGL167C, strain pmr1, stronger effect = lower value 0.987 | locus YGL173C, strain kem1, stronger effect = lower value 0.987 | locus YGL227W, strain vid30, stronger effect = lower value 0.982 | locus YGL240W, strain doc1, stronger effect = lower value 0.974 | locus YGL248W, strain PDE1, stronger effect = lower value 1.02 | locus YGL253W, strain hxk2, stronger effect = lower value 0.99 | locus YGR078C, strain PAC10, stronger effect = lower value 1.03 | locus YGR135W, strain pre9, stronger effect = lower value 0.993 | locus YGR229C, strain SMI1, stronger effect = lower value 1.03 | locus YGR252W, strain gcn5, stronger effect = lower value 0.991 | locus YHR013C, strain ard1, stronger effect = lower value 0.954 | locus YHR027C, strain rpn1, stronger effect = lower value 0.996 | locus YHR030C, strain SLT2, stronger effect = lower value 1.02 | locus YHR079C, strain IRE1 (second series), stronger effect = lower value 0.988 | locus YHR094C, strain hxt1, stronger effect = lower value 0.992 | locus YHR129C, strain ARP1, stronger effect = lower value 1.03 | locus YHR142W, strain chs7, stronger effect = lower value 1 | locus YHR200W, strain rpn10, stronger effect = lower value 0.986 | locus YIL066C, strain RNR3, stronger effect = lower value 1.02 | locus YIL073C, strain SPO22, stronger effect = lower value 0.999 | locus YIL125W, strain kgd1, stronger effect = lower value 0.984 | locus YIR030C, strain dcg1, stronger effect = lower value 0.986 | locus YJL092W, strain hpr5, stronger effect = lower value 0.998 | locus YJL095W, strain BCK1 (second series), stronger effect = lower value 0.986 | locus YJL095W, strain BCK1, stronger effect = lower value 1.02 | locus YJL115W, strain asf1, stronger effect = lower value 0.972 | locus YJL129C, strain trk1, stronger effect = lower value 0.986 | locus YJL134W, strain LCB3, stronger effect = lower value 1.02 | locus YJL154C, strain vps35, stronger effect = lower value 0.993 | locus YJL164C, strain tpk1, stronger effect = lower value 0.996 | locus YJL166W, strain qcr8, stronger effect = lower value 0.994 | locus YJL168C, strain set2, stronger effect = lower value 0.989 | locus YJL187C, strain SWE1 (second series), stronger effect = lower value 1.02 | locus YJL187C, strain SWE1, stronger effect = lower value 0.995
